Laboratory results taken from the supplement of paper PMC10077471.
Whole data set: some 1,900 compounds, median “excess over highest single agent (ExcessHSA) synergy score, 6x6 matrix” near -83, cut for the lowest 2% near -370. Many of the other results were omitted from the sample, so the lowest values are more common in it than they were.

Tested on: NCI-H446
Test: excess over highest single agent (ExcessHSA) synergy score, 6x6 matrix; higher = less synergy (more negative = stronger synergy)
Conditions: 72 h; CellTiter-Glo viability

SMILES | excess over highest single agent
COc1cc2c(cc1OC)[C@@H]1Cc3ccc(OC)c(OC)c3CN1CC2 + Cc1sc2c(c1C)C(c1ccc(Cl)cc1)=N[C@@H](CC(=O)OC(C)(C)C)c1nnc(C)n1-2 [NCGC00250412-19] | -95.9
NC(=O)Nc1cc(-c2ccc(CN3CCOCC3)cc2)sc1C(N)=O + Cc1sc2c(c1C)C(c1ccc(Cl)cc1)=N[C@@H](CC(=O)OC(C)(C)C)c1nnc(C)n1-2 [NCGC00250412-19] | -229
CC[C@@]1(O)C(=O)OCc2c1cc1n(c2=O)Cc2cc3c(CN(C)C)c(O)ccc3nc2-1 + Cc1sc2c(c1C)C(c1ccc(Cl)cc1)=N[C@@H](CC(=O)OC(C)(C)C)c1nnc(C)n1-2 [NCGC00250412-19] | -475
CN1CCN(Cc2ccc(NC(=O)Nc3ccc(Oc4cc(NC(=O)C5CC5)ncn4)cc3)cc2C(F)(F)F)CC1 + Cc1sc2c(c1C)C(c1ccc(Cl)cc1)=N[C@@H](CC(=O)OC(C)(C)C)c1nnc(C)n1-2 [NCGC00250412-19] | -34.2
CCN1CCC(n2cc(CNc3cc(Cl)c4ncc(C#N)c(Nc5ccc(F)c(Cl)c5)c4c3)nn2)CC1 + Cc1sc2c(c1C)C(c1ccc(Cl)cc1)=N[C@@H](CC(=O)OC(C)(C)C)c1nnc(C)n1-2 [NCGC00250412-19] | 44.4
O=C(N[C@@H](COc1ccc2[nH]c(=O)[nH]c2c1)c1ccccc1)c1cccn(Cc2ccc(F)c(F)c2)c1=O + Cc1sc2c(c1C)C(c1ccc(Cl)cc1)=N[C@@H](CC(=O)OC(C)(C)C)c1nnc(C)n1-2 [NCGC00250412-19] | -158
CN(C1CCc2c(c3ccccc3n2CC(=O)O)C1)S(=O)(=O)c1ccc(F)cc1 (configuration not stated) + Cc1sc2c(c1C)C(c1ccc(Cl)cc1)=N[C@@H](CC(=O)OC(C)(C)C)c1nnc(C)n1-2 [NCGC00250412-19] | -115
CC(C)(O)CC(=O)NCCn1ccc2ncnc(Nc3ccc(Oc4cccc(C(F)(F)F)c4)c(Cl)c3)c21 + Cc1sc2c(c1C)C(c1ccc(Cl)cc1)=N[C@@H](CC(=O)OC(C)(C)C)c1nnc(C)n1-2 [NCGC00250412-19] | 16.5
Cc1cccc(-c2[nH]c(C(C)(C)C)nc2-c2ccc3c(c2)OCO3)n1 + Cc1sc2c(c1C)C(c1ccc(Cl)cc1)=N[C@@H](CC(=O)OC(C)(C)C)c1nnc(C)n1-2 [NCGC00250412-19] | -84.7
Cn1cnc(-c2cc3nccc(Oc4ccc(NC(=S)NC(=O)Cc5ccccc5)cc4F)c3s2)c1 + Cc1sc2c(c1C)C(c1ccc(Cl)cc1)=N[C@@H](CC(=O)OC(C)(C)C)c1nnc(C)n1-2 [NCGC00250412-19] | -36.3
CC(=O)N(C)C1(c2ccccc2)CCN(CCC[C@]2(c3ccc(Cl)c(Cl)c3)CCCN(C(=O)c3ccccc3)C2)CC1 + Cc1sc2c(c1C)C(c1ccc(Cl)cc1)=N[C@@H](CC(=O)OC(C)(C)C)c1nnc(C)n1-2 [NCGC00250412-19] | -142
CCNC(=O)c1noc(-c2cc(C(C)C)c(O)cc2O)c1-c1ccc(CN2CCOCC2)cc1 + Cc1sc2c(c1C)C(c1ccc(Cl)cc1)=N[C@@H](CC(=O)OC(C)(C)C)c1nnc(C)n1-2 [NCGC00250412-19] | -382
C=C1/C(=C\C=C2/CCC[C@]3(C)[C@@H]([C@H](C)/C=C/C=C/C(O)(CC)CC)CC[C@@H]23)C[C@@H](O)C[C@@H]1O + Cc1sc2c(c1C)C(c1ccc(Cl)cc1)=N[C@@H](CC(=O)OC(C)(C)C)c1nnc(C)n1-2 [NCGC00250412-19] | 84.4
CCc1c2c(nc3ccc(OC(=O)N4CCC(N5CCCCC5)CC4)cc13)-c1cc3c(c(=O)n1C2)COC(=O)[C@]3(O)CC + Cc1sc2c(c1C)C(c1ccc(Cl)cc1)=N[C@@H](CC(=O)OC(C)(C)C)c1nnc(C)n1-2 [NCGC00250412-19] | -249
OC1CCC(Nc2ncc3nc(Nc4c(F)cc(F)cc4F)n([C@@H]4CCOC4)c3n2)CC1 (some centres not stated) + Cc1sc2c(c1C)C(c1ccc(Cl)cc1)=N[C@@H](CC(=O)OC(C)(C)C)c1nnc(C)n1-2 [NCGC00250412-19] | 17.3
COC[C@H]1OC(=O)c2coc3c2[C@@]1(C)C1=C(C3=O)[C@@H]2CCC(=O)[C@@]2(C)C[C@H]1OC(C)=O + Cc1sc2c(c1C)C(c1ccc(Cl)cc1)=N[C@@H](CC(=O)OC(C)(C)C)c1nnc(C)n1-2 [NCGC00250412-19] | -484
CCc1c2c(nc3ccc(O)cc13)-c1cc3c(c(=O)n1C2)COC(=O)[C@]3(O)CC + Cc1sc2c(c1C)C(c1ccc(Cl)cc1)=N[C@@H](CC(=O)OC(C)(C)C)c1nnc(C)n1-2 [NCGC00250412-19] | -327
CC[C@@]1(O)C(=O)OCc2c1cc1n(c2=O)Cc2cc3cc(O)ccc3nc2-1 + Cc1sc2c(c1C)C(c1ccc(Cl)cc1)=N[C@@H](CC(=O)OC(C)(C)C)c1nnc(C)n1-2 [NCGC00250412-19] | -416
CN(C)c1ccc(-c2nc3ncc(Cl)c(N4CCN(CC(=O)Nc5nccs5)CC4)c3[nH]2)cc1 + Cc1sc2c(c1C)C(c1ccc(Cl)cc1)=N[C@@H](CC(=O)OC(C)(C)C)c1nnc(C)n1-2 [NCGC00250412-19] | -382

SMILES | excess over highest single agent
CC(C)c1cc(C(=O)N2Cc3ccc(CN4CCN(C)CC4)cc3C2)c(O)cc1O + Cc1sc2c(c1C)C(c1ccc(Cl)cc1)=N[C@@H](CC(=O)OC(C)(C)C)c1nnc(C)n1-2 [NCGC00250412-19] | -247
Cc1ccc2c(c1)c1c(n2CCc2ccc(C)nc2)CCN(C)C1 + Cc1sc2c(c1C)C(c1ccc(Cl)cc1)=N[C@@H](CC(=O)OC(C)(C)C)c1nnc(C)n1-2 [NCGC00250412-19] | -121
COc1cc2ncnc(Nc3cc(Br)c(O)c(Br)c3)c2cc1OC + Cc1sc2c(c1C)C(c1ccc(Cl)cc1)=N[C@@H](CC(=O)OC(C)(C)C)c1nnc(C)n1-2 [NCGC00250412-19] | -207
CC[C@H](CC#N)OC(=O)N[C@@H](C)c1cccc(NC(=O)Nc2ccc(-c3cnco3)c(OC)c2)c1 + Cc1sc2c(c1C)C(c1ccc(Cl)cc1)=N[C@@H](CC(=O)OC(C)(C)C)c1nnc(C)n1-2 [NCGC00250412-19] | -174
CC/C=C\CC1C(=O)CCC1CC(=O)OC (configuration not stated) + Cc1sc2c(c1C)C(c1ccc(Cl)cc1)=N[C@@H](CC(=O)OC(C)(C)C)c1nnc(C)n1-2 [NCGC00250412-19] | 223
CCOC(CN1C(=O)[C@](CC(=O)Nc2ccc(C)cc2)(NC(=O)Nc2ccc(C)cc2)c2ccccc21)OCC + Cc1sc2c(c1C)C(c1ccc(Cl)cc1)=N[C@@H](CC(=O)OC(C)(C)C)c1nnc(C)n1-2 [NCGC00250412-19] | -94.2
COc1ccc2c(c1OC)CN1CCc3cc4c(cc3C1C2)OCO4 (configuration not stated) + Cc1sc2c(c1C)C(c1ccc(Cl)cc1)=N[C@@H](CC(=O)OC(C)(C)C)c1nnc(C)n1-2 [NCGC00250412-19] | -109
CC[C@@]1(O)C(=O)OCc2c1cc1n(c2=O)Cc2cc3ccccc3nc2-1 + Cc1sc2c(c1C)C(c1ccc(Cl)cc1)=N[C@@H](CC(=O)OC(C)(C)C)c1nnc(C)n1-2 [NCGC00250412-19] | -249
CC(C)(C)OC(=O)Nc1ccc(-c2cc(C(=O)NCCCCCCC(=O)NO)no2)cc1 + Cc1sc2c(c1C)C(c1ccc(Cl)cc1)=N[C@@H](CC(=O)OC(C)(C)C)c1nnc(C)n1-2 [NCGC00250412-19] | -161
COc1cc2c(cc1OC)CN(CCc1ccc(NC(=O)c3cc(OC)c(OC)cc3NC(=O)c3cnc4ccccc4c3)cc1)CC2 + Cc1sc2c(c1C)C(c1ccc(Cl)cc1)=N[C@@H](CC(=O)OC(C)(C)C)c1nnc(C)n1-2 [NCGC00250412-19] | 50.9
CCC(=O)N[C@H]1CC[C@H](C(=O)N(C)c2ccc(-c3nc4ccccc4o3)cc2)C1 + Cc1sc2c(c1C)C(c1ccc(Cl)cc1)=N[C@@H](CC(=O)OC(C)(C)C)c1nnc(C)n1-2 [NCGC00250412-19] | -57
CC(C)[C@H](C(=O)Nc1ccc(C(=O)NO)cc1)c1ccccc1 + Cc1sc2c(c1C)C(c1ccc(Cl)cc1)=N[C@@H](CC(=O)OC(C)(C)C)c1nnc(C)n1-2 [NCGC00250412-19] | -112
COCC1OC(=O)c2coc3c2C1(C)C1=C(C3=O)C2CCC(O)C2(C)CC1OC(C)=O (configuration not stated) + Cc1sc2c(c1C)C(c1ccc(Cl)cc1)=N[C@@H](CC(=O)OC(C)(C)C)c1nnc(C)n1-2 [NCGC00250412-19] | -423
Cc1cc(CN2CCN(c3c(Br)cnc4nc(-c5ccc(N6CCN(C)CC6)cc5)[nH]c34)CC2)no1 + Cc1sc2c(c1C)C(c1ccc(Cl)cc1)=N[C@@H](CC(=O)OC(C)(C)C)c1nnc(C)n1-2 [NCGC00250412-19] | -107
C#Cc1cccc(Nc2ncnc3cc(OCCOC)c(OCCO)cc23)c1 + Cc1sc2c(c1C)C(c1ccc(Cl)cc1)=N[C@@H](CC(=O)OC(C)(C)C)c1nnc(C)n1-2 [NCGC00250412-19] | -46.8
O=C(O)[C@H]1O[C@@H](Oc2cc3oc(-c4ccccc4)cc(=O)c3c(O)c2O)[C@H](O)[C@@H](O)[C@@H]1O + Cc1sc2c(c1C)C(c1ccc(Cl)cc1)=N[C@@H](CC(=O)OC(C)(C)C)c1nnc(C)n1-2 [NCGC00250412-19] | -92.6
COc1ccc2cc1Oc1ccc(cc1)C[C@H]1c3cc(c(OC)cc3CCN1C)Oc1c(OC)c(OC)cc3c1[C@H](C2)N(C)CC3 + Cc1sc2c(c1C)C(c1ccc(Cl)cc1)=N[C@@H](CC(=O)OC(C)(C)C)c1nnc(C)n1-2 [NCGC00250412-19] | -432
Cc1cccc(Nc2nc(N[C@@H]3CCCC[C@@H]3N)ncc2C(N)=O)c1 + Cc1sc2c(c1C)C(c1ccc(Cl)cc1)=N[C@@H](CC(=O)OC(C)(C)C)c1nnc(C)n1-2 [NCGC00250412-19] | -24
